Only some compounds are listed: those with a hit (about 21% of all), similar ones and a draw of the others.
Shiga toxin inh: A qHTS for Small Molecule Inhibitors of Shiga Toxin | 9.2% of 290,000 active | Vero cells, Shiga toxin protein synthesis inhibition reporter | AID 2315, 2010 | inhibition, % at 38.7 µM; in the data active = inhibition mostly above about 28%, no sharp cut-off; inactive = mostly below about 43%; note: 0% is about no effect
Pf growth 96h: Primary qHTS for delayed death inhibitors of the malarial parasite plastid, 96 hour incubation. P. falciparum luciferase reporter growth, 96 h. Potency, µM (doses to about 28.7 µM), without a hit: top-dose activity change, negative = inhibition, hits mostly inhibitors. 6.9% of 320,000 active. AID 504834, 2011; note: potency is the fitted concentration of half-maximal effect; % is set by controls: 0 for no effect and ±100 for the full control effect
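Luminescence readout: decreased luciferase signal marks inhibited growth of reporter-expressing P. falciparum in infected red cells (2% hematocrit, 0.05% parasitemia final), exposed to compound two generations (96 h, 37 C, 5% CO2).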
Giardia FBPA inh: qHTS Assay for Inhibitors of Fructose-1,6-bisphosphate Aldolase from Giardia Lamblia | Potency, µM (titrated, usually from 59.6 µM), for inactives: at the highest dose activity, negative = inhibition, most hits filed as inhibitors | purified Giardia FBPA | AID 2451, 2010 | A8B2U2 | 0.71% of 290,000 active; note: potency is the fitted concentration of half-maximal effect; % is set by controls: 0 for no effect and ±100 for the full control effect; nearly all actives have a fitted effect of over 55% in size
Target sequence (A8B2U2 whole entry, looked up): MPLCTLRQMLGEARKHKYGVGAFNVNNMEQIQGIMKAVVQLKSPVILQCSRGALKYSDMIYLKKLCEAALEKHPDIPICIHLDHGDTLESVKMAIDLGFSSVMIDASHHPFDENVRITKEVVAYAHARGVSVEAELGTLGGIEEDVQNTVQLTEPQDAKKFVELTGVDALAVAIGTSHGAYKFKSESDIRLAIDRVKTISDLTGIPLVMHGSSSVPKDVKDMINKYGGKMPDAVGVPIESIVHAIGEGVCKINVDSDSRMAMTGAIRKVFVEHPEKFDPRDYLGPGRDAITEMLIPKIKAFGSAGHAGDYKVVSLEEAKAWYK
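Giardia FBPA (40 nM reagent) was preincubated 10 min at RT with compound (up to 57.5 uM final), then substrate plus GAPDH/TPI/NAD/arsenate coupling system with diaphorase/resazurin was added; resorufin fluorescence (525/598 nm) was read after 20 min.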
NS1 inh: qHTS Assay for Inhibitors of Influenza NS1 Protein Function; Potency, µM (series often up to 46.1 µM), without a hit: at the highest dose activity, positive = more growth; 0.4% of 270,000 active; AID 2326, 2010; calls by dose curve; note: potency is the fitted concentration of half-maximal effect; actives are rising curves; nearly all actives have a fitted effect of over 50% in size
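OD600 was taken as the measure of yeast growth restored by compound in an NS1-expressing S. cerevisiae strain. Cells had been washed out of glucose medium and diluted 1:100 into galactose -URA medium, pH 6.0.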
Pf growth 48h: Primary qHTS for delayed death inhibitors of the malarial parasite plastid, 48 hour incubation; P. falciparum luciferase growth in erythrocytes, 48 h; 5.9% of 310,000 active; Potency, µM (series often up to 28.7 µM), without a hit: at the highest dose activity change, negative = inhibition, usual class: inhibitors; AID 504832, 2011; note: potency is the fitted concentration of half-maximal effect; % is set by controls: 0 for no effect and ±100 for the full control effect
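Growth was read as firefly luciferase luminescence after a 48 h, 37 C, 5% CO2 exposure of compounds to reporter-bearing P. falciparum cultures (0.1% parasitemia, 2% hematocrit final) in Albumax-supplemented RPMI 1640.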
Cycloheximide cs: Cycloheximide Counterscreen for Small Molecule Inhibitors of Shiga Toxin; max response, %; cell reporter, cycloheximide protein synthesis inhibition counterscreen; AID 2314, 2010; 12% of 300,000 active; in the data active = max response mostly above about 13%, no sharp cut-off; inactive = mostly below about 14%; note: read at 38.3 µM for the half of the compounds with a filed dose; 0% is about no effect
An asterisk follows results filed as active; [ ] = dose if it differs, or a comment. Unless noted, calls come from the whole dose curve; as a rule, active = well fitted curve in the direction sought with a large enough effect; inconclusive = small, poorly fitted or top-dose-only effect, or another doubt; inactive = no such curve, though single readings can be large; an effect the other way counts as inactive or inconclusive.

How did COc1cc(NC(=O)Cn2cnc(S(=O)(=O)N3CCOCC3)c2)cc(OC)c1OC do in these assays?
Shiga toxin inh: -5.8; Pf growth 96h: inconclusive; NS1 inh: -0.9%; Pf growth 48h: -3.6%; Cycloheximide cs: 4.4

How did Cc1nc(-c2ccc(C(=O)Nc3cccc(Br)c3)cc2)cs1 do in these assays?
Shiga toxin inh: 56.1*; Pf growth 96h: -8.9%; Giardia FBPA inh: -3.8%; NS1 inh: -9.0%; Pf growth 48h: 62.6%; Cycloheximide cs: 33.3*

How did Cc1cc(C)c(NC(=O)CN(C)CC(=O)N(C)CC(=O)Nc2c(Cl)cccc2Cl)c(C)c1 do in these assays?
Pf growth 96h: inconclusive; Pf growth 48h: -17.8%

Results for N#C/C(=C/c1cccs1)c1nc2ccccc2[nH]1 ?
Shiga toxin inh: 64.0*; Pf growth 96h: inconclusive; Giardia FBPA inh: -6.1%; NS1 inh: -19.7%; Pf growth 48h: inconclusive; Cycloheximide cs: 64.8*

How did Cc1ccc(C(=O)N2CCCC(N3CCN(c4ccccc4C)CC3)C2)c(=O)[nH]1 (stereo not given) do in these assays?
Shiga toxin inh: -10.8; Pf growth 96h: 0.0%; Giardia FBPA inh: -6.0%; NS1 inh: -3.2%; Pf growth 48h: -7.7%; Cycloheximide cs: 6.5

What do the screens show for `CCC(C)[C@H](NC(=O)N1CC(=O)Nc2ccccc21)C(=O)N1CCC(C(=O)O)CC1` (stereo not given in full)?
Shiga toxin inh: 0.7; Pf growth 96h: 1.5%; NS1 inh: -4.1%; Pf growth 48h: 18.7%; Cycloheximide cs: -0.7

Results for CCC(C)c1ccc(OCCN2CCCC2)cc1 (stereo not given) ?
Shiga toxin inh: -13.8; Pf growth 96h: inconclusive; Giardia FBPA inh: -24.8%; NS1 inh: -4.7%; Cycloheximide cs: -2.7

What do the screens show for `Nc1nc(Nc2cccc(F)c2)nc2ccccc12`?
Shiga toxin inh: 105.1*; Pf growth 96h: -31.7%; Giardia FBPA inh: 9.3%; NS1 inh: -114.1%; Pf growth 48h: inconclusive; Cycloheximide cs: 28.8*

Results for Cn1cccc1C(=O)NCc1ccccn1 ?
Pf growth 96h: 27.4%; Pf growth 48h: 0.7%

Results for COc1ccc(Cl)cc1C(=O)N1CCN(Cc2ccc3c(c2)OCO3)CC1 ?
Shiga toxin inh: 5.7; Pf growth 96h: -3.2%; Giardia FBPA inh: -4.9%; NS1 inh: 1.5%; Pf growth 48h: -25.7%; Cycloheximide cs: 2.9

How did CCOC(=O)c1ccc(NC(=O)N2CCN(C(=O)C3CCCO3)CC2)cc1 (stereo not given) do in these assays?
Shiga toxin inh: -14.8; Pf growth 96h: inconclusive; Giardia FBPA inh: 3.1%; NS1 inh: 4.5%; Pf growth 48h: -25.9%; Cycloheximide cs: 1.3

How did Cc1cccc(NS(=O)(=O)c2ccc(C(=O)NCC(c3ccco3)N3CCCCC3)cc2)c1C (stereo not given) do in these assays?
Pf growth 96h: inconclusive; Pf growth 48h: -24.7%

Results for O=[N+]([O-])c1ccc(C[n+]2cc(-c3ccccc3)n3c2CCCCC3)cc1 ?
Shiga toxin inh: -0.2; Pf growth 96h: -84.2%; Giardia FBPA inh: 9.8%; Pf growth 48h: 5.22µM*; Cycloheximide cs: -3.0

Results for Nc1c(C(=O)c2ccc(Br)s2)oc2ccccc12 ?
Shiga toxin inh: 36.6; Pf growth 96h: 175.6%; Giardia FBPA inh: -3.0%; NS1 inh: -70.0%; Pf growth 48h: 33.5%; Cycloheximide cs: 22.9*

Results for O=C(CN1C(=O)/C(=C/c2c(F)cccc2Cl)Oc2ccccc21)NCc1ccco1 ?
Shiga toxin inh: 77.2*; Pf growth 96h: 57.8%; Giardia FBPA inh: 1.5%; Pf growth 48h: inconclusive; Cycloheximide cs: 38.6*

What do the screens show for `CN(C)c1ccc(/C=N/NC(=O)c2ccc(Cl)cc2)cc1`?
Shiga toxin inh: 18.2*; Pf growth 96h: 78.8%; Giardia FBPA inh: 7.3%; NS1 inh: -18.9%; Pf growth 48h: 34.7%; Cycloheximide cs: 2.4
